About 5,100 (1.2%) of roughly 410,000 compounds were called active. A call without a number means that no potency is given here. About 8% were inconclusive and are not listed. The call rests on the fitted dose curve; tested in HEK293T cells. Only a selection was taken, and actives are over-represented in it overall.
Assay: High Throughput Screening for Foot and Mouth Disease Virus Antivirals; further: read-out not given here; nearly all actives have a fitted effect of over 45% in size
Details: FMDV antiviral cell-based qHTS; series mostly up to 57.9 µM
Potency means the concentration at half of the fitted maximal effect.

Row | SMILES | Potency
1 | CCNCCCNCCCNCCCNCC | inactive
2 | O=c1c(CCc2ccccc2)nc2cncnc2n1C1CC1 | inactive
3 | Cc1nc2ccn(Cc3cccs3)c(=O)c2cc1C(=O)NCc1ccc(Cl)cc1 | inactive
4 | Cc1ccc(Cn2cc(CCC(=O)NCc3ccc(OC(C)C)cc3)c3ccccc32)cc1 | inactive
5 | COc1ccc(CNC(=O)c2c(C)cc(=O)oc2C)cc1OC | inactive
6 | Cc1cnc(-n2ncc(C(=O)N3CCN(C(C)C)CC3)c2-c2ccco2)nc1-c1ccc(F)cc1 | inactive
7 | CN(CCO)c1ccc(/C=N/Nc2nncc3ccccc23)cc1 | 10 µM (active)
8 | CCOC(=O)c1scc(-c2ccccc2)c1S(=O)(=O)Nc1ccccc1F | inactive
9 | CCN1C[C@]2(COC)C(O)C[C@H](OC)[C@@]34C5C[C@]6(O)C(OC)C(O)[C@](OC(C)=O)(C5C6OC(=O)c5ccccc5)C(C(OC)C23)C14 (some centres undefined) | inactive
10 | COc1ccccc1CNC(=O)C(=O)NCC(c1cccs1)S(=O)(=O)c1cccs1 (centres undefined) | inactive
11 | O=C(c1ccccc1)N1CCN(c2cc(-c3ccccc3)nc3cc(-c4cccc(Cl)c4)nn23)CC1 | 25.1 µM (active)
12 | COc1ccccc1N1CCN(c2ncnc3sc(C)c(-c4ccccc4)c23)CC1 | 20 µM (active)
13 | O=C(NC1(C(F)(F)F)N=C(c2ccccc2)N(C2CCCCC2)C1=O)c1ccccc1F (centres undefined) | inactive
14 | Cc1ccc(NC(=O)c2cnc(SCC(=O)NCC3CCCO3)n(C)c2=O)cc1 (centres undefined) | 25.1 µM (active)
15 | FC(F)(F)c1cccc(-c2cn[nH]c2C2CCCN(Cc3cccn3-c3ccccn3)C2)c1 (centres undefined) | inactive
16 | CSc1nc(Nc2ccc(F)cc2)cc(-c2ccccc2)n1 | inactive
17 | CCOC(=O)c1cc2cc(-c3c(C(=O)OCC)oc4cc(O)cc(O)c4c3=O)ccc2o1 | 31.6 µM (active)
18 | CC[C@H](C)C(=O)N[C@H]1CCCN1C(=O)/C=C/c1ccccc1 | inactive
19 | CC(C)(C)OC(=O)N[C@H](C(=O)OC(C)(C)C)c1ccc(Br)cc1 | inactive
20 | CCOc1ccccc1N(C)C(=O)c1cc2c(s1)-c1ccccc1OC2 | inactive
21 | CO[C@H]1[C@H](NC(=O)C(C)C)c2ccccc2C12CCN(Cc1cnc(N(C)C)s1)CC2 | inactive
22 | Cc1csc(OCC(=O)Nc2ccc(C)c(C)c2)n1 | inactive

Row | SMILES | Potency
23 | COc1cccc(-n2cc(C(=O)NCc3cccc(Cl)c3)c3ccccc3c2=O)c1 | inactive
24 | Cc1sc2ncnc(SCC(=O)NC3CCS(=O)(=O)C3)c2c1C (centres undefined) | inactive
25 | COC(=O)c1ccccc1C(=O)NCc1nc(N2CCCC2)c2cccc(C)c2n1 | inactive
26 | Cc1cnc(CNc2cc(-c3c(C)noc3C)ncn2)cn1 | inactive
27 | N#Cc1cccc(-c2nc3cnc(N4CCNCC4)nc3n(C3CC3)c2=O)c1 | inactive
28 | Oc1c(Cl)cc(Cl)c(Cl)c1Cc1c(O)c(Cl)cc(Cl)c1Cl | 5.62 µM (active)
29 | CN(C)c1ccc(-c2nc(NCCN3CCOCC3)c3ccccc3n2)cc1 | inactive
30 | CCc1c(C)sc(NC(=O)C2c3ccccc3Oc3ccccc32)c1C(=O)OC(C)C | inactive
31 | CC1=C/C(=N\OS(=O)(=O)c2ccccc2)C=CC1=O | 15.8 µM (active)
32 | COc1cccc(-c2ccc(O)c(CNC3CN4CCC3CC4)c2)n1 (centres undefined) | inactive
33 | CCc1ccc(CNC(=O)c2ccc(CS(=O)c3ccc(Br)cc3)o2)cc1 (centres undefined) | inactive
34 | COc1cc2c(cc1OC)CC1(CCCCC1)N=C2 | inactive
35 | Cc1ccc(CNC(=O)c2c(O)nc3c(C)cccn3c2=O)cc1 | inactive
36 | COc1ccc(CCNc2ncnc3sc(C(=O)N4CCCC4)c(C)c23)cc1OC | inactive
37 | Cc1cc(NC(=O)c2cccc(Cl)c2)ccc1-c1cc2ccccc2oc1=O | inactive
38 | CC1(C(=O)O)CCN1C(=O)/C=C/c1ccccc1 (centres undefined) | inactive
39 | O=C(Nc1cccc(NC(=O)N2CCN(c3ccccc3)CC2)c1)N1CCN(c2ccccc2)CC1 | 25.1 µM (active)
40 | COCCn1c(=O)c(CCc2ccccc2)nc2cncnc21 | inactive
41 | COc1cc(=O)n2c(c1C(=O)NC(C)c1ccco1)CCN(Cc1cc(C)cc(C)c1)CC2 (centres undefined) | inactive
42 | CC(=O)c1ccc(NC(=O)CSc2nc(-c3ccccc3F)nc3c2c(=O)n(C)c(=O)n3C)cc1 | inactive
43 | CN(C)CCc1c[nH]c2ccc(Cn3cncn3)cc12 | inactive
44 | O=C(c1cccc(Br)c1)N1CCN(Cc2cc(=O)n3nc(-c4ccccc4)sc3n2)CC1 | inactive

Row | SMILES | Potency
45 | CC1Cc2cc(S(=O)(=O)CCC(=O)NCc3ccc(Cl)cc3)ccc2N1C(=O)C1CC1 (centres undefined) | inactive
46 | O=c1c(CN2CCOc3ccc(CN4CCC(Oc5cccnc5)CC4)cc3C2)coc2ccccc12 | inactive
47 | O=c1c(O)c(-c2ccc(O)cc2)oc2ccccc12 | inactive
48 | CC1=C(/C=C/C(C)=C/C=C/C(C)=C/C=C/C=C(C)/C=C/C=C(C)/C=C/C2=C(C)CCCC2(C)C)C(C)(C)CCC1 | 5.01 µM (active)
49 | CCOc1ccc(/C=C(\C#N)c2nc3ccccc3c(=O)[nH]2)cc1OC | inactive
50 | O=c1oc2ccccc2cc1-c1cn(-c2ccccc2)c(=S)[nH]1 | 12.6 µM (active)
51 | COc1ccc(CCNc2ncnc3nc[nH]c23)cc1OC | 25.1 µM (active)
52 | O=C(CCCC(=O)N1CCN(c2cccc(Cl)c2)CC1)c1ccccc1 | inactive
53 | Cn1c(=O)c(CCc2ccccc2)nc2cnc(Nc3ccccc3)nc21 | inactive
54 | Cn1c(-c2sccc2OCc2cccc(C(F)(F)F)c2)n[nH]c1=S | inactive
55 | CCOC(=O)c1c(C)[nH]c(C)c1C(=O)COC(=O)/C=C/c1cccc([N+](=O)[O-])c1 | inactive
56 | CCC(CC)C(=O)N1CCc2cc(OC)c(OC)cc2C1COc1ccc(F)cc1 (centres undefined) | inactive
57 | O=S1(=O)CCC(NC(=S)SCc2ccccc2Br)C1 (centres undefined) | 15.8 µM (active)
58 | Cc1no[n+]([O-])c1COc1ccccc1/C=C1\NC(=S)NC1=O | inactive
59 | CCOC(=O)c1c(SCC(=O)Nc2cccc(C)c2C)nc(=O)[nH]c1C | inactive
60 | O=C(c1ccc(F)cc1)C1CCN(CCCCc2ccccc2)CC1 | inactive
61 | COc1cc2c(cc1OC)C(Nc1ccc(S(N)(=O)=O)cc1)=NC(C)(C)C2 | inactive
62 | CCOC(=O)c1cc(OC(=O)c2ccccc2Cl)n(-c2ccccc2)n1 | inactive
63 | COc1ccc(CNC(=O)CC2Oc3ccc(C)cc3NC2=O)cc1 (centres undefined) | inactive
64 | Cc1ccccc1C(CC(=O)c1cccs1)C(C#N)C#N (centres undefined) | 11.2 µM (active)

— PubChem BioAssay AID1159524 (National Center for Advancing Translational Sciences (NCATS), 2015)
